We go through six molecules from PubChem BioAssay AID720607 (Broad Institute, 2013).

The nature of this test: cytotoxicity in CCRF-CEM lymphoblastic leukemia cells – cell-based, CellTiter-Glo ATP luminescence, 8/24/48 h, dry powder, HRAS target identification, dose response (AID 720607). As to conditions: CCRF-CEM viability, 8-48 h; for activity change: top conc, at 35 µM, stronger effect = lower value.

Inconclusive results are not listed. Calls of active or inactive are those of the source.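 How the source made its calls: active means compounds that lower cell viability with a fitted half-maximal potency within a set limit tied to top dose; inconclusive means flat fitted activity from -70 to -30, or unreliable fit; inactive means flat near zero, opposite effect, or weaker potency.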

Regarding `CC(C)(C)OC(=O)NCCOCCOCCOc1ccc(N(C(=O)CCl)C(C(=O)NCCc2ccccc2)c2cccs2)cc1Cl` (stereo not drawn), the activity change is, setting by setting: (8 h series) -88.9%; (24 h series) -98.2%.

Regarding `COc1ccc(N(C(=O)CCl)C(C(=O)NCCc2ccccc2)c2cccs2)cc1Cl` (stereo not drawn), the activity change runs as follows: (8 h series) -85.7%; (24 h series) -98%.

For the molecule `Cc1onc(C(=O)N2CCN(C(c3ccncc3)c3ccncc3)CC2)c1[N+](=O)[O-]`, the activity change is -2.67% (8 h series) and -2.69% (24 h series). Besides, under “at 35 µM (top of the series)”, the activity change, negative = cytotoxicity was -4.38% (inactive).

In the case of `C#CCCCC(=O)NCCOCCOCCOc1ccc(N(C(=O)CCl)C(C(=O)NCCc2ccccc2)c2cccs2)cc1Cl` (stereo not drawn), the activity change by setting is: (8 h series) -87.7%; (24 h series) -97.5%.

On to `Cc1onc(C(=O)N2CCN(C(c3ccc(Cl)cc3)c3ccc(Cl)cc3)CC2)c1[N+](=O)[O-]`, for which the activity change (8 h series) was -63.7% and the activity change (24 h series) is -96.7%.

Turning to `COC(=O)c1ccc([C@@H]2c3[nH]c4ccccc4c3C[C@@H](C(=O)OC)N2C(=O)CCl)cc1`, the activity change (8 h series) was -77.8% and the activity change (24 h series) was -98.1%.
